In PubChem BioAssay (NCATS):
Activity calls are given as the source filed them. Calls come from the whole dose curve.

Experiment: qHTS drug screen for cell cycle checkpoint inhibitors in PARPi-resistant BRCA-mutant ovarian cancer cell lines. (AID 1963452)
Conditions: PEO1/OlaR viability, CellTiter-Glo luminescence, 96 h, stronger effect = lower value
Source text: Women's Malignancies Branch, Center for Cancer Research (CCR),
National Cancer Institute (NCI), National Institutes of Health (NIH), Bethesda, MD
Poly (ADP-ribose) polymerase inhibitors (PARPis) have changed the treatment paradigm in breast cancer gene (BRCA) - mutant high-grade serous ovarian carcinoma (HGSC). However, most patients eventually develop resistance to PARPis, highlighting an unmet need for improved therapeutic strategies. Using high-throughput drug screens, we identified ataxia telangiectasia and rad3-related protein/checkpoint kinase 1 (CHK1) pathway inhibitors as cytotoxic and further validated the activity of the CHK1 inhibitor (CHK1i) prexasertib in PARPi-sensitive and -resistant BRCA-mutant HGSC cells and xenograft mouse models. CHK1i monotherapy induced DNA damage, apoptosis, and tumor size reduction. We then conducted a phase 2 study (NCT02203513) of prexasertib in patients with BRCA-mutant HGSC. The treatment was well tolerated but yielded an objective response rate of 6% (1 of 17; one partial response) in patients with previous PARPi treatment. […] BRCA reversion mutation in previously PARPi-treated BRCA-mutant patients was not associated with resistance to CHK1i.
Among others, 1082 oncology drugs, both approved and investigational, were prioritized based on their status in clinical trial development. […] Drugs with average Z-AUC values less than -1.0 in all three cell lines were classified as "hits" resulting in 151 oncology drug hits. The screen also confirmed cross-resistance between olaparib and other PARPis (rucaparib, niraparib, and talazoparib) in PARPi-resistant PEO1/OlaR and PEO4.
[1] G. L. Lin, K. M. Wilson, M. Ceribelli, B. Z. Stanton, P. J. Woo, S. Kreimer, E. Y. Qin, X. Zhang, J. Lennon, S. Nagaraja, P. J. Morris, M. Quezada, S. M. Gillespie, D. Y. Duveau, A. M. Michalowski, P. Shinn, R. Guha, M. Ferrer, C. Klumpp-Thomas, S. Michael, C. McKnight, P. Minhas, Z. Itkin, E. H. Raabe, L. Chen, R. Ghanem, A. C. Geraghty, L. Ni, K. I. Andreasson, N. A. Vitanza, K. E.Warren, C. J. Thomas, M. Monje, Therapeutic strategies for diffuse midline glioma from high-throughput combination drug screening. Sci. Transl. Med. 11, (2019).
[2] T. M. Yamamoto, A. McMellen, Z. L. Watson, J. Aguilera, R. Ferguson, E. Nurmemmedov, T. Thakar, G. L. Moldovan, H. Kim, D. M. Cittelly, A. M. Joglar, E. P. Brennecke, H. Wilson, K. Behbakht, M. J. Sikora, B. G. Bitler, Activation of Wnt signaling promotes olaparib resistant ovarian cancer. Mol. Carcinog. 58, 1770 - 1782 (2019).
PROTOCOL TABLE (as described by Inglese J, Shamu CE and Guy RK. 2007)
SEQUENCE No. (e.g., 1, 2, 3, etc.); […] (e.g., Cells, Incubation, Reagent, etc.); VALUE; DESCRIPTION.
1; Compounds; 20nL; 1536-well white tissue culture-treated plates.
2; Cells; 5 uL; PEO1, PEO4, and PEO1/OlaR cells at 600 cells per well.
3; Incubation; 96 hr; 37C, 95% humidity, 5% CO2.
4; Reagent; 3 uL; CellTiter-Glo (Promega).
5; Incubation; 15 min; room temperature.
6; Detection; Luminescence, PHERAstar (BMG Labtech) plate reader.
NOTES (numbers refer to Sequence numbers above)
1. MIPE 5.0 compounds were acoustically dispensed by Echo Acoustic Liquid Handler (Beckman Coulter Life Sciences). Each compound was plated at an 11-point concentration range with 1:3 dilution. Bortezomib, a proteasome inhibitor (final concentration, 20 uM), was used as a positive.
2. PEO1, PEO4, and PEO1/OlaR were trypsinized and dispensed in 5 uLof growth medium using a Multidrop Combi dispenser at a density of 600 cells per well to allow compounds to be present during the exponential growth phase.
3. Plates were incubated for 96 hours at standard incubator conditions and covered by a stainless steel gasketed lid to prevent evaporation.
4. Three microliters of CellTiter-Glo (Promega) were added to each well.
5. Plates were incubated at room temperature for 15 min with a stainless-steel lid in place.
6. Luminescence readings were taken using PHERAstar (BMG Labtech). […]

[1] = measured here: PEO1 parental Z-AUC

Row | SMILES | Z-AUC | Z-AUC [1] | Z-AUC (measured here: PEO4 Z-AUC)
1 | Cc1[nH]c(/C=C2\C(=O)Nc3ccccc32)c(C)c1CCC(=O)O | 0.922 (inactive) | 0.668 | 0.162
2 | COc1cc(-c2cc(-c3ccc(N4CCNCC4)cc3)cnc2C)cc(OC)c1OC | -1.12 (inactive) | -0.592 | -0.59
3 | COc1cc(OC)cc(N(CCNC(C)C)c2ccc3ncc(-c4cnn(C)c4)nc3c2)c1 | -0.272 (inactive) | -0.0954 | -0.145
4 | O=C(NOCCO)c1cc(CN2OCCCC2=O)c(F)c(F)c1Nc1ccc(I)cc1F | -1.18 (inactive) | -0.961 | -1.01
5 | CN1CCN(c2nc(C3=C(c4c[nH]c5ccccc45)C(=O)NC3=O)c3ccccc3n2)CC1 | 1.37 (inactive) | 0.875 | 0.634
6 | CCN(CCCOc1ccc2c(Nc3cc(CC(=O)Nc4cccc(F)c4)[nH]n3)ncnc2c1)CCOP(=O)(O)O | 1.19 (inactive) | 0.684 | 0.183
7 | CCC(=O)Nc1cccc(Oc2nc(Nc3ccc(N4CCN(C)CC4)cc3OC)ncc2Cl)c1 | -0.15 (inactive) | 0.187 | 0.383
8 | CN(CCO)C1CCN(c2ccc(Nc3ncc4c5ccnc(F)c5n(C5CCCC5)c4n3)nc2)CC1 | -1.43 (inactive) | -0.563 | -1
9 | CNCCN(C)Cc1cn[nH]c1-c1ccc(OC2CC(OCCC3CCOCC3)C2)cc1 (configuration not stated) | -0.683 (inactive) | -1 | -0.979
10 | COC(=O)/C=C/C(=O)N(O)CCCCNCc1ccc(COC(=O)Nc2cccc3ccccc23)cc1 | 0.336 (inactive) | 0.0181 | 0.131
11 | CCc1c(C(=O)NNC(=O)[C@@H](O)c2cc(F)cc(F)c2)ccc(O)c1C | 1.17 (inactive) | 0.688 | 1.04
12 | Cc1[nH]c(/C=C2\C(=O)Nc3ccc(F)cc32)c(C)c1C(=O)NC[C@H](O)CN1CCOCC1 | -1.33 (inactive) | 0.846 | 0.0211
13 | COc1ccc(-c2cc(C(O)C3CCCCN3)c3ccccc3n2)cc1 (configuration not stated) | -0.506 (inactive) | -0.864 | -0.334
14 | CNC(=O)[C@H]1O[C@@H](n2cnc3c(NCc4cccc(I)c4)nc(Cl)nc32)[C@H](O)[C@@H]1O | 0.981 (inactive) | 0.685 | 0.71
